# Test results as given in PubChem BioAssay AID781 (Emory University Molecular Libraries Screening Center, 2007).
# Screen size: about 220,000 compounds; about 1,600 (0.73%) were called active. Many of the other results were omitted from the sample, so actives are more common in it than they were. A number with no mark means an inactive call.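 How the source made its calls: active means inhibition above about 70% (limit read from the data); inactive means the rest.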
# Target: 14-3-3 protein zeta/delta (Bos taurus) (UniProt P63103)
# Experiment: disruptors of 14-3-3 zeta phospho-Bad complex – biochemical, TR-FRET, bovine 14-3-3 zeta, primary screen (AID 781);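 further: 0% = full 14-3-3 plus peptide FRET controls and 100% = background without 14-3-3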
# Details: TR-FRET 14-3-3zeta/Dy647-pBad peptide displacement, 1 h; at 21.7 µM; active compounds read high
# Chain of 14-3-3 protein zeta/delta (Bos taurus) (P63103 whole entry, looked up): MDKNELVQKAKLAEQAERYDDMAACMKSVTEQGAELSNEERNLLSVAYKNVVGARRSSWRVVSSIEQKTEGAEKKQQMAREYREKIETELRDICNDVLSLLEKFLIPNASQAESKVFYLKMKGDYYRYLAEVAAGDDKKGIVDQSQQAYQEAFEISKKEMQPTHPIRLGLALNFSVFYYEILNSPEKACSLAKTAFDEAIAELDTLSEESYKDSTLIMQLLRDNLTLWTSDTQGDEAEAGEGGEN
row,Compound,inhibition
1,CNC(=O)NC(=O)CSc1nnc(-c2ccc(F)cc2)n1CC1CCCO1 (configuration not stated),-19.5%
2,CC(=O)Nc1ccc(/C=N/Nc2ccc(C(=O)c3c(C)cc4ccccn34)cc2[N+](=O)[O-])cc1,84.9% (active)
3,COc1ccc(-c2nc3n(c2Br)CCC3)cc1,73.6% (active)
4,O=c1c(-c2ccccc2)coc2cc(O)ccc12,4.45%
5,O=C(CSc1ccsc1[N+](=O)[O-])N1CCCCC1,-7.81%
6,Oc1ccc2ccccc2c1C=Nc1ccccc1,4.91%
7,Fc1ccccc1/C=N/n1c(-c2cccnc2)n[nH]c1=S,0.38%
8,CC(CN1CCOCC1)c1ccccc1 (configuration not stated),71.2% (active)
9,CCOC(=O)CN(C(=O)COc1nc(C)cc(C)c1C#N)c1ccc(Cl)cc1,-3.15%
10,O=C(NCC(c1cccs1)N1CCOCC1)c1cc(-c2ccccn2)nc2ccccc12 (configuration not stated),1.32%
11,CS(=O)(=O)N(Cc1ccccc1)c1ccc(C(=O)NN=C2CCCCCC2)cc1,-15.2%
12,O=C(NC(=S)N1CCN(Cc2ccccc2)CC1)c1ccccc1,-19.4%
13,COc1ccc(-n2nnc3c(=O)n(CC(=O)OCc4ccccc4)cnc32)cc1,7.97%
14,Cc1ccc(S(=O)(=O)N(C)C)cc1NC(=O)c1n[nH]c(=O)c2ccccc12,1.22%
15,CC(=O)Nc1ccc(OCC(=O)NCc2ccc(C)cc2)cc1,-8.65%
16,Cc1ccc(-c2nc(SCC(=O)Nc3ccccc3OC(F)F)c3c(C)c(C(=O)O)sc3n2)cc1,80.4% (active)
17,CCN(c1ccccc1)S(=O)(=O)c1ccc(N)cc1,71.9% (active)
18,CN1C(=O)/C(=N/OC(=O)c2ccccc2Br)c2ccccc21,9.1%
19,Brc1ccc2c(c1)[C@H]1OCC[C@H]1[C@@H](c1cccs1)N2,4.8%
20,Cc1nn(C)cc1N1C(=O)c2cccc3c(N)ccc(c23)C1=O,-2.5%
21,O=C(Nc1ccc(Cl)cn1)c1cnn2cccnc12,81.6% (active)
22,O=C(Oc1cccnc1)c1cc2ccccc2oc1=O,17.9%
23,Cc1ccc(C(=O)/C=C/Nc2ccc(S(=O)(=O)Nc3onc(C)c3C)cc2)cc1,-24.4%

row,Compound,inhibition
1,COc1ccccc1N1CCN(Cc2ccc(OC)c3ccccc23)CC1,37.2%
2,CC1CCC2(CC1)NC(=O)N(CC(=O)c1cccn1C)C2=O (configuration not stated),73.9% (active)
3,Cc1cc(NC(=O)OC(C)C)ccc1-c1ccc(NC(=O)OC(C)C)cc1C,12%
4,CC(C)Cn1c(N)c(C(=O)NCc2cccs2)c2nc3ccccc3nc21,6.16%
5,S=C(NCCc1ccccc1)Nc1ccccc1,-1.72%
6,CCOC(=O)c1c(NC(=O)c2cccs2)sc(C)c1C,10.5%
7,S=C(Nc1ccc2c(c1)OCO2)N1CCCC1,-2.2%
8,Cc1ccnc(NS(=O)(=O)c2ccc(NC(=O)c3ccc(S(=O)(=O)N(C)C)cc3)cc2)n1,-9.02%
9,O=C(c1ccco1)N1CCN(CCOc2ccccc2)CC1,-0.94%
10,O=C(Nc1ccccc1Cl)c1ccccc1S(=O)(=O)c1ccccc1[N+](=O)[O-],5.14%
11,O=C(Nc1ccc(Cl)cn1)c1ccc2c(c1)OCCO2,7.42%
12,COc1cccc(OC)c1OCCN1CCN(C(=O)c2ccco2)CC1,24.8%
13,Cc1ccsc1/C=N/NC(=O)Cc1cc(=O)[nH][nH]1,-22.4%
14,O=C(CCc1ccccc1)NCc1cccnc1,-1.29%
15,CN(C)C(=O)c1coc2nc3ccccc3nc12,1.09%
16,COC(=O)c1cc(NC(=O)CN2CCN(C(C)=O)CC2)cc(C(=O)OC)c1,-3.76%
17,COCCCNC(=S)N(Cc1ccccc1)Cc1ccc(F)cc1,-1.09%
18,CN1CCN(Cc2c(O)ccc3c2oc(=O)c2ccccc23)CC1,0.82%
19,O=C(Nc1ccccc1)N1CCN(Cc2ccccc2)CC1,77.4% (active)
20,COc1ccc(Br)cc1CN1CCN(C(=O)c2cccc(OC)c2OC)CC1,81.3% (active)
21,CCCN(CCC)S(=O)(=O)c1ccc(C(=O)N2CC3CCC(CC3)C2)cc1,-3.48%
22,CC(=O)c1ccc(NC(=O)c2ccc3c(Cl)c4c(nc3c2)CCCC4)cc1,73.9% (active)
23,CC1(C)OC(=O)C(=CNC(CO)C(=O)O)C(=O)O1 (configuration not stated),12.2%

row,Compound,inhibition
1,Cc1cc(=O)[nH]c(=S)[nH]1,0.3%
2,O=C(NCc1cccnc1)c1cnc2ccccc2n1,13.6%
3,COc1cccc(NC(=O)c2ccc3c(SCC(=O)O)c4c(nc3c2)CCCC4)c1,-11.6%
4,COc1ccc(-c2csc(Cc3nc(O)cs3)n2)cc1,-15.6%
5,S=c1[nH]nc(-c2ccco2)n1/N=C/c1ccccc1,-2.42%
6,CC1CCN(C(=S)NC2CC3CCC2C3)CC1 (configuration not stated),-3%
7,O=C(COC(=O)Cn1cnc2ccccc2c1=O)NCC12CC3CC(CC(C3)C1)C2,1.53%
8,Oc1ccccc1N1CCN(c2ncnc3sc(-c4ccccc4)cc23)CC1,-3.44%
9,COc1cc(NC(=O)c2cncc(-c3ccc(C#N)cc3)c2)cc(C(=O)Nc2cccc(C(F)(F)F)c2)c1,23%
10,Cc1ccc(-c2csc(-c3cc(C)on3)n2)cc1,0.81%
11,CCN(CC)CCNCC(=O)Nc1ccc(Oc2ccccc2)cc1,20.5%
12,c1ccc(-c2ccccc2OCCN2CCCCC2)cc1,40.5%
13,CCOC(=O)N1CCN(C(=O)Cn2cnc3ccccc3c2=O)CC1,-7.01%
14,COc1ccc(CCn2nnnc2C(c2ccccc2)N2CCN(C)CC2)cc1OC (configuration not stated),82.9% (active)
15,Cc1ccc(S(=O)(=O)/N=S(\C)C(C)C)cc1 (configuration not stated),1.1%
16,S=c1[nH]nc(-c2cc(-c3ccccc3)n[nH]2)n1/N=C/c1c2ccccc2cc2ccccc12,77.8% (active)
17,O=C(Nc1cccnc1)c1cc2cc(Br)ccc2oc1=O,82.5% (active)
18,O=[N+]([O-])c1ccc(N=Cc2c(O)ccc3ccccc23)cc1,2.73%
19,CCC(=O)c1ccc(OCC(=O)Nc2ccc3nc(C)sc3c2)cc1,4.78%
20,COC(=O)c1sc(SC)c(S(=O)(=O)C(C)C)c1N/N=C(\C#N)S(=O)(=O)c1ccccn1,-11.7%
21,CC(O)CN(Cc1ccc(Cl)cc1)CC(C)O (configuration not stated),85.5% (active)
